# Source: the supplement of paper PMC10849652
# About 7,900 targets were measured; listed, in parts, are those with a hit and a random draw of the rest. About 0.6% of all pairs of compound and target were hits.
# Legend:
# Experiment in all cases: log2 fold change, soluble protein after heating vs DMSO (PISA); higher = thermal stabilisation; K562 cells, 10 uM, 30 min; active = over 0.2 and 3.5 SD of the protein, either way, in both replicates (recomputed)
# volasertib = compound: CC[C@@H]1C(=O)N(C)c2cnc(Nc3ccc(C(=O)N[C@H]4CC[C@H](N5CCN(CC6CC6)CC5)CC4)cc3OC)nc2N1C(C)C [volasertib]
# How it was run: (§1)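 Values are thermal stability changes relative to control samples and are taken from duplicates. They are stated as log2 fold changes. Before quantification by TMTpro 16plex LC-MS/MS with equalised channel sums, K562 cells at 2×10^6 cells/mL were treated with 10 μM compound for 30 min, heated in aliquots for 3 min across 48°C-58°C, pooled, extracted in PBS with 0.5% NP-40 at 4°C, and centrifuged at 21,000xg for 90 min to give the soluble supernatant.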
# rosiglitazone = compound: CN(CCOC1=CC=C(C=C1)C[C@H]2C(=O)NC(=O)S2)C3=CC=CC=N3 (racemic) [rosiglitazone]
# How it was run: as §1
# sotrastaurin = compound: CN1CCN(c2nc(C3=C(c4c[nH]c5ccccc45)C(=O)NC3=O)c3ccccc3n2)CC1 [sotrastaurin]
# How it was run: as §1
# [1] = compound: CC[C@@H]1C(=O)N(C)c2cnc(Nc3ccc(C(=O)NC4CCN(C)CC4)cc3OC)nc2N1C1CCCC1
# How it was run: as §1
# epoxomicin = compound: CC[C@H](C)[C@@H](C(=O)N[C@@H]([C@@H](C)O)C(=O)N[C@@H](CC(C)C)C(=O)[C@]1(CO1)C)NC(=O)[C@H]([C@@H](C)CC)N(C)C(=O)C [epoxomicin]
# How it was run: as §1
# [2] = compound: CCn1c(C(=O)N(C2CC2)C2CC2)cc2c3c(ncn3C)c(Nc3cc(C)n(C)n3)nc21
# How it was run: as §1
# [3] = compound: CCn1cc(-c2ccnc3[nH]c(-c4cccc(CN(C)C)c4)cc23)c(-c2ccc(NC(=O)N(C)C)cc2)n1
# How it was run: as §1
# [4] = compound: CN(C)CC(=O)Nc1ccc2[nH]c(=O)c3ccccc3c2c1
# How it was run: as §1
# [5] = compound: CN1C2=C(C3=C1C(=O)N(N=C3)CC4=CC(=CC=C4)N)SC(=C2)S(=O)C
# How it was run: as §1
# [6] = compound: CN1CCC(CNc2ccc3ncc(-c4cccc(OC(F)(F)F)c4)n3n2)CC1
# How it was run: as §1
# saracatinib = compound: CN1CCN(CCOc2cc(OC3CCOCC3)c3c(Nc4c(Cl)ccc5c4OCO5)ncnc3c2)CC1 [saracatinib]
# How it was run: as §1
# alvocidib = compound: CN1CC[C@H](c2c(O)cc(O)c3c(=O)cc(-c4ccccc4Cl)oc23)[C@H](O)C1 [alvocidib]
# How it was run: as §1
# Tubastatin A = compound: CN1CCc2c(c3ccccc3n2Cc2ccc(C(=O)NO)cc2)C1 [Tubastatin A]
# How it was run: as §1
# [7] = compound: CNC(=O)C1=CC=CC=C1NC2=NC(=NC=C2Cl)NC3=C(C=C(C=C3)N4CCOCC4)OC
# How it was run: as §1
# defactinib = compound: CNC(=O)c1ccc(Nc2ncc(C(F)(F)F)c(NCc3nccnc3N(C)S(C)(=O)=O)n2)cc1 [defactinib]
# How it was run: as §1
# rucaparib = compound: CNCc1ccc(-c2[nH]c3cc(F)cc4c3c2CCNC4=O)cc1 [rucaparib]
# How it was run: as §1
# [8] = compound: CNc1nc(-c2ccc3c(N)n[nH]c3c2)cc(N2C[C@@H](C(=O)NC3CCCCC3)CC[C@H]2C)n1
# How it was run: as §1
# encorafenib = compound: COC(=O)N[C@@H](C)CNc1nccc(-c2cn(C(C)C)nc2-c2cc(Cl)cc(NS(C)(=O)=O)c2F)n1 [encorafenib]
# How it was run: as §1
# [9] = compound: COC(=O)[C@H](CCSC)NC(=O)C1=C(C=C(C=C1)NC[C@H](CS)N)C2=CC=CC=C2
# How it was run: as §1
# [10] = compound: CC[C@H](C)N1C=C(C2=C(C=C(C=C21)C3=CN=C(C=C3)N4CCNCC4)C(=O)NCC5=C(C=C(NC5=O)C)C)C
# How it was run: as §1
# Sequence of UniProt Q53R41 (Q53R41 whole entry, looked up): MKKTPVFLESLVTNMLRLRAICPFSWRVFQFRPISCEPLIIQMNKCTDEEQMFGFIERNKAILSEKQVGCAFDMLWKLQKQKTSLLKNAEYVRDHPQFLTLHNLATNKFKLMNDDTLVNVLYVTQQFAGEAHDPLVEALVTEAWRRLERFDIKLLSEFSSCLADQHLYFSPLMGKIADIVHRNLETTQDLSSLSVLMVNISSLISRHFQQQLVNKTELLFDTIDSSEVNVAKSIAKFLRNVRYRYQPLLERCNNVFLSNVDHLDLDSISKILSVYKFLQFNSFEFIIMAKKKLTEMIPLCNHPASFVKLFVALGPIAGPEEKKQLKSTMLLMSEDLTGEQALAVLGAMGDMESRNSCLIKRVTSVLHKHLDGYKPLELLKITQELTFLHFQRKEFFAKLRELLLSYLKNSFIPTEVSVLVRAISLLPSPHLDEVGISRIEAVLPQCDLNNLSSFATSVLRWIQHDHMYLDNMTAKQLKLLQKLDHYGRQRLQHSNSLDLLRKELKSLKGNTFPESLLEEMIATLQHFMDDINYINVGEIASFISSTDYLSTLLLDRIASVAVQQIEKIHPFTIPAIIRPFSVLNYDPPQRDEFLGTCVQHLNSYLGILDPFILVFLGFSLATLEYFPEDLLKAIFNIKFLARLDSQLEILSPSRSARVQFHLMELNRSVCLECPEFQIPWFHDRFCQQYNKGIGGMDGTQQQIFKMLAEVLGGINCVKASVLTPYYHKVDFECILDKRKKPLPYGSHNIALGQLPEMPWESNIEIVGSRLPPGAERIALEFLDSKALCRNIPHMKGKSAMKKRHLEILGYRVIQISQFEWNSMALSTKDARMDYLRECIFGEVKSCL
# Sequence of UniProt Q9UQC2 (Q9UQC2 whole entry, looked up): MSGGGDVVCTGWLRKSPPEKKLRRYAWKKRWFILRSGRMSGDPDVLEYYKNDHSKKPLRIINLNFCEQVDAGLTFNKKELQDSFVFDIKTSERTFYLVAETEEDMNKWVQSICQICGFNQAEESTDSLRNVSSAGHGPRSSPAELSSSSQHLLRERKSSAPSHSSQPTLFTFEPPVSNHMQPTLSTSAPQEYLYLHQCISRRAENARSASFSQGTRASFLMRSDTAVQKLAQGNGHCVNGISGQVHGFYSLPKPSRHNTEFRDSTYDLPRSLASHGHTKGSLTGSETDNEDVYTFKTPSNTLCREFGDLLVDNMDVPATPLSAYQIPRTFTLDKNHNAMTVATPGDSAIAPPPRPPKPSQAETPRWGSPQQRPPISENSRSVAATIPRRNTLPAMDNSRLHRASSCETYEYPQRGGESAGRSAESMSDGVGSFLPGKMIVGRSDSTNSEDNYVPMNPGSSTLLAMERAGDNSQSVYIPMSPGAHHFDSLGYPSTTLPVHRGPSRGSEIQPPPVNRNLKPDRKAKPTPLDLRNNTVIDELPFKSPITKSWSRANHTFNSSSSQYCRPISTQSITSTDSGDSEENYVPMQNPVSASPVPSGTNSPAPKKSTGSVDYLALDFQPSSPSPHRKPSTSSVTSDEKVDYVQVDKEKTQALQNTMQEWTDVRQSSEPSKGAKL
# Sequence of UniProt Q8IVP5 (Q8IVP5 whole entry, looked up): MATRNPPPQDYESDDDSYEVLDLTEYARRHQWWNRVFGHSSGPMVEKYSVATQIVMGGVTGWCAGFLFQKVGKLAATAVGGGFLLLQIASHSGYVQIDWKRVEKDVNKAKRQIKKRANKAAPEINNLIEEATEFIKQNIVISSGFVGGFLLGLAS
# Sequence of UniProt O43824 (O43824 whole entry, looked up): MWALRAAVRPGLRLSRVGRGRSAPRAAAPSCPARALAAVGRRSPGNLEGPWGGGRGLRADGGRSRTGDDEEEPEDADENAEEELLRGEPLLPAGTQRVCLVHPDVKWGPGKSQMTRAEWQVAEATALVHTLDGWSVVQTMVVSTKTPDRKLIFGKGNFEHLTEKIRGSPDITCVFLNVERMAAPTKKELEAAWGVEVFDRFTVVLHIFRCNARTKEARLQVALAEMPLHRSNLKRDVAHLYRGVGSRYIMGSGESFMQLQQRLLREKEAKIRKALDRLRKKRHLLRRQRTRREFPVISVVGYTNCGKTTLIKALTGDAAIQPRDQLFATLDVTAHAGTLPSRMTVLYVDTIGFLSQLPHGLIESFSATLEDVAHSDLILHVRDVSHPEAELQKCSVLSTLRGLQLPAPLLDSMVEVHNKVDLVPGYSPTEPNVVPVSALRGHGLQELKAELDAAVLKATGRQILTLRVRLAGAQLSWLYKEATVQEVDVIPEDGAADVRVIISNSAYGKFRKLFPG
# Sequence of UniProt O14893 (O14893 whole entry, looked up): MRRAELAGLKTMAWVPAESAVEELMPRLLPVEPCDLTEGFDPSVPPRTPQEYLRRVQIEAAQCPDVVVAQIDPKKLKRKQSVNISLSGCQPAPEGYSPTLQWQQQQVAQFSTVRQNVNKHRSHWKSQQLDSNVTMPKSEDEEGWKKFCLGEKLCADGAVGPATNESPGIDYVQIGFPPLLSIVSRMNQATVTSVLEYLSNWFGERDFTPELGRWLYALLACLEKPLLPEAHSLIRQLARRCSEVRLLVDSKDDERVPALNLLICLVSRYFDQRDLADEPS
# Sequence of UniProt Q9H4G4 (Q9H4G4 whole entry, looked up): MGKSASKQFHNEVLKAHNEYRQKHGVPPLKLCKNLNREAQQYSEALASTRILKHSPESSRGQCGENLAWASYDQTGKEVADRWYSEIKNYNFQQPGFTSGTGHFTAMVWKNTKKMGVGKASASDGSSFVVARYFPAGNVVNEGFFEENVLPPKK
# Sequence of UniProt Q9Y324 (Q9Y324 whole entry, looked up): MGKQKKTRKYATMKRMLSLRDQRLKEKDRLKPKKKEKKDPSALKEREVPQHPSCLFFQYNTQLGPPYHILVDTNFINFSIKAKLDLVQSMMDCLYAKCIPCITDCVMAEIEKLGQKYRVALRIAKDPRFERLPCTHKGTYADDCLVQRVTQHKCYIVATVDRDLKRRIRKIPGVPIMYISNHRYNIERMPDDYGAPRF
# Sequence of UniProt O43524 (O43524 whole entry, looked up): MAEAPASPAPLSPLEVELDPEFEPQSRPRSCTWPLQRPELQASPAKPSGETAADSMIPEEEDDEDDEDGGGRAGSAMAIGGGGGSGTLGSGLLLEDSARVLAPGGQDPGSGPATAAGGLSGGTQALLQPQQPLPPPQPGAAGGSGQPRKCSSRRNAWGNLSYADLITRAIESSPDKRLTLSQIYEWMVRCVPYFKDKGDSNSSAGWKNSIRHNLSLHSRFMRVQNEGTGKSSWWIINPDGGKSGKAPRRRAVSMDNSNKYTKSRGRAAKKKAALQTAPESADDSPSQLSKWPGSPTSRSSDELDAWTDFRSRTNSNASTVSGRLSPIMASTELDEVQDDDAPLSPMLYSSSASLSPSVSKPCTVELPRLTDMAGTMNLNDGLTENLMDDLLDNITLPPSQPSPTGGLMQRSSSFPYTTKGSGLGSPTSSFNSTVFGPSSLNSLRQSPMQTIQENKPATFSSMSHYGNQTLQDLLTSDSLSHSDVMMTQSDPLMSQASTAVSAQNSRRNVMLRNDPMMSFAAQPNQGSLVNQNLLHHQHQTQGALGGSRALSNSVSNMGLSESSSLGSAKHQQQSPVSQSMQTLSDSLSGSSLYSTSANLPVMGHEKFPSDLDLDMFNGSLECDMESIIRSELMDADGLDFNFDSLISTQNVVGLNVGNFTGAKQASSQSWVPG
# Sequence of UniProt Q14956 (Q14956 whole entry, looked up): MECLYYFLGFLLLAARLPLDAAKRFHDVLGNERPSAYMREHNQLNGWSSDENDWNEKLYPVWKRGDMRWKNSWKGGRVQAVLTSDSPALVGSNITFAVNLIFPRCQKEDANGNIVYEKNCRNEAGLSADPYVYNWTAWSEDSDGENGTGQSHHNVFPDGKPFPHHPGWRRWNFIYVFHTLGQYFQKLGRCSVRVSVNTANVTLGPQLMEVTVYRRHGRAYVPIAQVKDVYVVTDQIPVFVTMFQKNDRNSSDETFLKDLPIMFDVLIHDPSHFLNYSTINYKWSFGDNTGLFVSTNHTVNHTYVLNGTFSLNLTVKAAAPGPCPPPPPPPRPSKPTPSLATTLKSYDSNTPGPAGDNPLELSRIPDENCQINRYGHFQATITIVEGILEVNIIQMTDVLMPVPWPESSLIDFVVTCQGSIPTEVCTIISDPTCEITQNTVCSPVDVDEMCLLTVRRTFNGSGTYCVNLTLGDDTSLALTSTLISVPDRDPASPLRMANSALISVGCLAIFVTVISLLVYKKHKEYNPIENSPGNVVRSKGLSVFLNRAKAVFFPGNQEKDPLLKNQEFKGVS
# Sequence of UniProt P54652 (P54652 whole entry, looked up): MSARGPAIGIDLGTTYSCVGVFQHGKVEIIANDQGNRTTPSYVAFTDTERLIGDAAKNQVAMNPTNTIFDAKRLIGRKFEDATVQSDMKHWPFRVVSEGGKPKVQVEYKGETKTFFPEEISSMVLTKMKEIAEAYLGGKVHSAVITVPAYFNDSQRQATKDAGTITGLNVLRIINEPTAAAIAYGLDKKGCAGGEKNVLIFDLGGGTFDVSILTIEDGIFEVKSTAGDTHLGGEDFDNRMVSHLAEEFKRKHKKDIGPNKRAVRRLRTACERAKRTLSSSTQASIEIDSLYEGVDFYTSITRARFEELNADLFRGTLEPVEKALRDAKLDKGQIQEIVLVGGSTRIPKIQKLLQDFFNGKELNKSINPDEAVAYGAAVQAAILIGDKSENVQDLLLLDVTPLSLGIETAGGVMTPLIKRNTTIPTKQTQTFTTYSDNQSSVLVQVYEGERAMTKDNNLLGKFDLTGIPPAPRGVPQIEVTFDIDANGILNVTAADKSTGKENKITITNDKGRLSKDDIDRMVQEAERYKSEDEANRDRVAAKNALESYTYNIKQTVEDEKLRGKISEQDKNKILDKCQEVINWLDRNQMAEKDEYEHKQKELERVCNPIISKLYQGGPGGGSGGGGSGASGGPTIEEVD
# Sequence of UniProt P01344 (P01344 whole entry, looked up): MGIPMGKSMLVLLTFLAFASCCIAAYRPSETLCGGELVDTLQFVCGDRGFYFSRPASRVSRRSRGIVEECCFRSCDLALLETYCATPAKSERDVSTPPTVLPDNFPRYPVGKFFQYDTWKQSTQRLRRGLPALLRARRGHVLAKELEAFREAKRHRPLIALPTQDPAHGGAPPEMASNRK
Target,log2 fold change (volasertib),log2 fold change (rosiglitazone),log2 fold change (sotrastaurin),log2 fold change [1],log2 fold change (epoxomicin),log2 fold change [2],log2 fold change [3],log2 fold change [4],log2 fold change [5],log2 fold change [6],log2 fold change (saracatinib),log2 fold change (alvocidib),log2 fold change (Tubastatin A),log2 fold change [7],log2 fold change (defactinib),log2 fold change (rucaparib),log2 fold change [8],log2 fold change (encorafenib),log2 fold change [9],log2 fold change [10]
FUNDC1 (UniProt Q8IVP5),0.078 (inactive),-0.13 (inactive),0.049 (inactive),–,–,–,–,–,–,–,–,–,–,–,–,–,–,–,–,–
GAB2 (UniProt Q9UQC2),-0.009 (inactive),–,0.029 (inactive),-0.203 (inactive),0.065 (inactive),-0.085 (inactive),0.034 (inactive),-0.016 (inactive),0.002 (inactive),-0.458 (inactive),-0.164 (inactive),-0.053 (inactive),-0.024 (inactive),-0.575 (inactive),-0.194 (inactive),0.162 (inactive),-0.137 (inactive),-0.023 (inactive),0.116 (inactive),–
FASTKD1 (UniProt Q53R41),–,0.014 (inactive),-0.046 (inactive),-0.023 (inactive),0.155 (inactive),-0.151 (inactive),0.051 (inactive),0.064 (inactive),0.072 (inactive),-0.188 (inactive),-0.118 (inactive),-0.12 (inactive),0.037 (inactive),0.037 (inactive),-0.22 (inactive),-0.093 (inactive),0.112 (inactive),0.026 (inactive),-0.02 (inactive),-0.088 (inactive)
FAT1 (UniProt Q14517),0.009 (inactive),0.095 (inactive),-0.072 (inactive),–,-0.05 (inactive),0.006 (inactive),-0.018 (inactive),0.07 (inactive),-0.11 (inactive),0.082 (inactive),-0.085 (inactive),0.021 (inactive),-0.031 (inactive),-0.041 (inactive),-0.05 (inactive),–,-0.094 (inactive),–,-0.087 (inactive),-0.048 (inactive)
GPNMB (UniProt Q14956),–,–,–,0.206 (inactive),-0.191 (inactive),0.149 (inactive),–,–,–,–,–,–,–,-0.221 (inactive),–,0.007 (inactive),–,-0.25 (inactive),–,–
FAT2 (UniProt Q9NYQ8),0.029 (inactive),-0.27 (inactive),–,0.011 (inactive),-0.047 (inactive),-0.183 (inactive),-0.023 (inactive),-0.06 (inactive),-0.023 (inactive),0.109 (inactive),-0.243 (inactive),0.083 (inactive),0.144 (inactive),-0.206 (inactive),0.011 (inactive),-0.007 (inactive),0.021 (inactive),0.094 (inactive),0.001 (inactive),–
HSPA2 (UniProt P54652),–,0.02 (inactive),0.038 (inactive),–,–,-0.012 (inactive),–,–,–,–,–,–,–,0.809 (active),–,–,–,–,–,-0.014 (inactive)
"HBZ, A0A494C057",–,-0.188 (inactive),–,0.203 (inactive),–,-0.008 (inactive),–,–,–,–,–,–,–,0.005 (inactive),–,-0.058 (inactive),–,-0.094 (inactive),–,-0.079 (inactive)
GREB1 (UniProt Q4ZG55),–,–,-0.175 (inactive),–,-0.081 (inactive),-0.108 (inactive),–,-0.095 (inactive),–,–,–,0.123 (inactive),0.264 (inactive),-0.113 (inactive),-0.008 (inactive),–,–,–,-0.112 (inactive),–
FOXO3 (UniProt O43524),-0.061 (inactive),–,0.004 (inactive),-0.092 (inactive),0.007 (inactive),-0.213 (inactive),-0.004 (inactive),0.055 (inactive),0.158 (inactive),-0.188 (inactive),-0.017 (inactive),-0.124 (inactive),0.051 (inactive),-0.167 (inactive),-0.037 (inactive),-0.077 (inactive),-0.208 (inactive),0.16 (inactive),0.021 (inactive),–
H3-3A (UniProt P84243),-0.239 (inactive),0.076 (inactive),-0.356 (inactive),-0.083 (inactive),–,-0.123 (inactive),–,-0.083 (inactive),0.045 (inactive),–,-0.094 (inactive),-0.063 (inactive),0.203 (inactive),0.002 (inactive),0 (inactive),0.031 (inactive),0.189 (inactive),0.034 (inactive),0.102 (inactive),0.147 (inactive)
GOPC (UniProt Q9HD26),-0.015 (inactive),-0.06 (inactive),0.01 (inactive),–,-0.053 (inactive),0 (inactive),0.149 (inactive),0.056 (inactive),0.153 (inactive),0.485 (inactive),-0.147 (inactive),0.065 (inactive),0.177 (inactive),0.216 (inactive),0.033 (inactive),–,0.164 (inactive),–,-0.229 (inactive),0.022 (inactive)
IGF2 isoform 3 (UniProt P01344),–,–,–,–,–,-0.395 (inactive),–,-0.218 (inactive),0.135 (inactive),–,0.148 (inactive),–,–,-0.033 (inactive),0.007 (inactive),–,-0.105 (inactive),–,0.006 (inactive),–
FCF1 (UniProt Q9Y324),0.108 (inactive),–,-0.116 (inactive),0.095 (inactive),-0.003 (inactive),–,0.134 (inactive),-0.041 (inactive),0.107 (inactive),0.219 (inactive),-0.111 (inactive),–,0.07 (inactive),–,0.26 (inactive),0.187 (inactive),0.2 (inactive),0.121 (inactive),-0.044 (inactive),–
GPS2 (UniProt Q13227),-0.072 (inactive),0.027 (inactive),-0.007 (inactive),0.151 (inactive),0.016 (inactive),-0.011 (inactive),–,0.068 (inactive),–,–,–,–,0.033 (inactive),0.008 (inactive),-0.079 (inactive),0.02 (inactive),–,0.041 (inactive),-0.025 (inactive),0.082 (inactive)
HNRNPUL1 (UniProt M0R247),0.16 (inactive),–,0.128 (inactive),-0.072 (inactive),–,0.121 (inactive),–,–,0.21 (inactive),–,-0.327 (inactive),0.326 (inactive),-0.054 (inactive),-0.145 (inactive),–,0.09 (inactive),-0.431 (inactive),-0.086 (inactive),–,-0.101 (inactive)
GEMIN2 (UniProt O14893),-0.061 (inactive),0.059 (inactive),0.067 (inactive),-0.203 (inactive),0.011 (inactive),–,0.013 (inactive),0.019 (inactive),0.101 (inactive),0.031 (inactive),0.001 (inactive),0.009 (inactive),–,–,-0.041 (inactive),0.136 (inactive),0.013 (inactive),0.151 (inactive),0.072 (inactive),-0.057 (inactive)
GLIPR2 (UniProt Q9H4G4),0.163 (inactive),0.151 (inactive),-0.027 (inactive),-0.047 (inactive),-0.088 (inactive),-0.041 (inactive),-0.032 (inactive),-0.117 (inactive),-0.084 (inactive),-0.239 (inactive),0.002 (inactive),0.054 (inactive),-0.002 (inactive),0.036 (inactive),0.047 (inactive),0.015 (inactive),0.035 (inactive),-0.062 (inactive),-0.013 (inactive),–
GTPBP6 (UniProt O43824),–,0.299 (inactive),-0.011 (inactive),-0.07 (inactive),0.026 (inactive),0.025 (inactive),-0.079 (inactive),0.034 (inactive),-0.13 (inactive),-0.007 (inactive),0.049 (inactive),0.015 (inactive),-0.03 (inactive),-0.149 (inactive),-0.013 (inactive),0.053 (inactive),0.007 (inactive),-0.086 (inactive),0.057 (inactive),-0.041 (inactive)
HNRNPK isoform 3 (UniProt P61978),–,-0.035 (inactive),0.059 (inactive),0.121 (inactive),-0.035 (inactive),0.034 (inactive),0.032 (inactive),0.012 (inactive),-0.057 (inactive),0.076 (inactive),0.04 (inactive),–,0.034 (inactive),-0.05 (inactive),0.096 (inactive),0.032 (inactive),-0.035 (inactive),-0.041 (inactive),-0.028 (inactive),-0.062 (inactive)
FGG (UniProt P02679),-0.042 (inactive),–,–,–,–,–,0.035 (inactive),–,–,0.137 (inactive),–,–,–,–,–,–,–,–,–,–
